This passage reports binding signal results from PMC8384837, “Expanding the binding specificity for RNA recognition by a PUF domain”.

Common to all, as to experiment: yeast three-hybrid, YBZ-1, SC-Leu-His + 0.5 mM 3-AT, 4 days
What all share (details): tags: N-Gal4 AD-HA kept; label: inside an RPR1-promoter hybrid RNA with tandem MS2 sites; ssRNA

One test addresses PUM1 PUF domain R4-RCG (Homo sapiens, UniProt Q14671 828-1176, N971R;H972C;Q975G). In outline: (§1)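 Sequencing with Illumina followed PCR amplification of the repeat regions from transformants grown four days on SC-Leu (input) or SC-Leu-His + 0.5 mM 3-AT (selection). The transformants were strain YBZ-1 with a LexA–MS2 coat fusion and a HIS3 reporter, carrying Pumilio-1 PUF domain libraries and matching RNA elements. The interaction score is the log change in variant frequency from input to selection, computed in log2 with a pseudocount of 1 for absent variants.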

The target of a further test is PUM1 PUF domain R4-APS (Homo sapiens, UniProt Q14671 828-1176, N971A;H972P;Q975S). An outline of the steps:
as §1

In another test the target is PUM1 PUF domain R5-DHL (Homo sapiens, UniProt Q14671 828-1176, C1007D;R1008H;Q1011L). In outline: as §1
Chain of PUM1 PUF domain R5-DHL (Q14671 828-1176 C1007D/R1008H/Q1011L): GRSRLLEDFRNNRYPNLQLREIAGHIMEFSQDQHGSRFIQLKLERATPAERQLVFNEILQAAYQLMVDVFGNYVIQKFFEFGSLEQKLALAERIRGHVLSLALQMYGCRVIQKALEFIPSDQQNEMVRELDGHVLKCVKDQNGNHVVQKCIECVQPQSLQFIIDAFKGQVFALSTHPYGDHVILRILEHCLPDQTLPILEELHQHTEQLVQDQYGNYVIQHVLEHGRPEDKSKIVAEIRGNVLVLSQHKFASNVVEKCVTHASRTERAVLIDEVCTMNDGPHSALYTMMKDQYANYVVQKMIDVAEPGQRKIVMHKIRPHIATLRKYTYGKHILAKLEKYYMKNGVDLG
Another test addresses T1, PUM1 PUF domain R6-SWC (Homo sapiens, UniProt Q14671 828-1176, N1043S;Y1044W;Q1047C).
T1 sequence: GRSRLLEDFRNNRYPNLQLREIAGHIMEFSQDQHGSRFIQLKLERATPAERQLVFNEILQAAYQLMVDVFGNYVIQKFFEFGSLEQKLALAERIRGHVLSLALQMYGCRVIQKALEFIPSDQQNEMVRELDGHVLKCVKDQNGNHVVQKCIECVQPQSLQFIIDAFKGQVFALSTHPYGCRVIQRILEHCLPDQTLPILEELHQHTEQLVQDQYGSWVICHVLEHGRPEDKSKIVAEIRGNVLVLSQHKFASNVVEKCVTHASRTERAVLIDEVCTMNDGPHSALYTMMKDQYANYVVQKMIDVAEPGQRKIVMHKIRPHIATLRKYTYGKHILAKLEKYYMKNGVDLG
In outline: as §1

A further test addresses PUM1 PUF domain R8-KKR (Homo sapiens, UniProt Q14671 828-1176, N1122K;Y1123K;Q1126R). In outline: as §1
The next test concerns the target PUM1 PUF domain R4-VGI (Homo sapiens, UniProt Q14671 828-1176, N971V;H972G;Q975I). An outline of the steps:
as §1

For a further test, the target named is PUM1 PUF domain R5-PRE (Homo sapiens, UniProt Q14671 828-1176, C1007P;Q1011E). An outline of the steps: as §1
Chain of PUM1 PUF domain R5-PRE (Q14671 828-1176 C1007P/Q1011E): as the sequence (Q14671 828-1176 C1007D/R1008H/Q1011L) above, with D180P, H181R, L184E counted along it
The target in a further test is T2, PUM1 PUF domain R6-FWV (Homo sapiens, UniProt Q14671 828-1176, N1043F;Y1044W;Q1047V).
T2 sequence: T1 sequence with S216F, C220V
An outline of the steps: as §1

In a further test the target is PUM1 PUF domain R4-DWM (Homo sapiens, UniProt Q14671 828-1176, N971D;H972W;Q975M). In outline:
as §1

Another test concerns the target PUM1 PUF domain R8-RRV (Homo sapiens, UniProt Q14671 828-1176, N1122R;Y1123R;Q1126V). An outline of the steps: as §1
A further test concerns the target PUM1 PUF domain R3-DHL (Homo sapiens, UniProt Q14671 828-1176, C935D;R936H;Q939L). An outline of the steps: as §1
The target in the next test is PUM1 PUF domain R3-TYH (Homo sapiens, UniProt Q14671 828-1176, C935T;R936Y;Q939H). In outline: as §1
The target in the next test is PUM1 PUF domain R5-AAD (Homo sapiens, UniProt Q14671 828-1176, C1007A;R1008A;Q1011D). In outline: as §1
A further test deals with PUM1 PUF domain R5-ASR (Homo sapiens, UniProt Q14671 828-1176, C1007A;R1008S;Q1011R). In outline:
as §1

The next test addresses PUM1 PUF domain R5-WSR (Homo sapiens, UniProt Q14671 828-1176, C1007W;R1008S;Q1011R). In outline: as §1

Substitutions are numbered along the chain they refer to.

Consider “GGCUAGAACUAGUGGAUCCCCCGGCGCCCGGCGGCUCGAGCCCGGGUAAGUGUAAAUAGUCUGCAUGCCGCCGGGCGCCAUGCCUGCAGGUCGACUCUAGAAAACAUG”, for which the binding signal with PUM1 PUF domain R4-RCG is 3.26 log2 enrichment (interaction score); with PUM1 PUF domain R4-APS, 4.36 log2 enrichment (interaction score); with PUM1 PUF domain R5-DHL, 3.58 log2 enrichment (interaction score); with PUM1 PUF domain R6-SWC it was 3.92 log2 enrichment (interaction score); in the test with PUM1 PUF domain R8-KKR, 1.33 log2 enrichment (interaction score); in the test with PUM1 PUF domain R4-VGI, 2.49 log2 enrichment (interaction score). Besides, the binding signal with PUM1 PUF domain R5-PRE was 3.07 log2 enrichment (interaction score); with PUM1 PUF domain R6-FWV it was 4.97 log2 enrichment (interaction score); with PUM1 PUF domain R4-DWM it was 6.03 log2 enrichment (interaction score); in the test with PUM1 PUF domain R8-RRV, 0.86 log2 enrichment (interaction score); in the test with PUM1 PUF domain R3-DHL, 3.42 log2 enrichment (interaction score); with PUM1 PUF domain R3-TYH, 2.88 log2 enrichment (interaction score).

As for “GGCUAGAACUAGUGGAUCCCCCGGCGCCCGGCGGCUCGAGCCCGGGUAAGUGUGAAUAGUCUGCAUGCCGCCGGGCGCCAUGCCUGCAGGUCGACUCUAGAAAACAUG”, the binding signal was 2.54 log2 enrichment (interaction score) with PUM1 PUF domain R5-DHL, 3.8 log2 enrichment (interaction score) with PUM1 PUF domain R5-PRE and 2.97 log2 enrichment (interaction score) with PUM1 PUF domain R5-AAD.

For the sequence “GGCUAGAACUAGUGGAUCCCCCGGCGCCCGGCGGCUCGAGCCCGGGUAAGUGUCAAUAGUCUGCAUGCCGCCGGGCGCCAUGCCUGCAGGUCGACUCUAGAAAACAUG”, the binding signal is 2.14 log2 enrichment (interaction score) with PUM1 PUF domain R5-DHL, 5.07 log2 enrichment (interaction score) with PUM1 PUF domain R5-ASR and 5.87 log2 enrichment (interaction score) with PUM1 PUF domain R5-WSR.
